The values that follow come from PubChem BioAssay (NCI).

Some test systems named below: T-47D breast; BT-549 breast; MDA-MB-435 melanoma; SW-620 colon; MCF7 breast; HCT-116 colon; HCC-2998 colon; KM12 colon.
Test in all cases: NCI-60 one-dose screen, 48 h (100 = growth as untreated, 0 = no growth, -100 = all killed)
Conditions in all cases: 10 µM unless noted

The panel holds about 83,000 compounds, 20% with a hit somewhere; the sample as a whole holds those more often.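 Negative percent growth values reflect cell death: -40 means 40% of the cells present at the start died, and -100 means all died.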 A number with no mark means an inactive call. Active and inactive are the calls of the source. The calls were made as follows: active = growth percent below 10; inactive = the rest.

Turning to `Ic1ccccc1I`, the growth in the assay on T-47D breast is 107%; in the assay with BT-549 breast, 115%; with MDA-MB-435 melanoma, 111%; with SW-620 colon, 108%; in the assay with MCF7 breast it was 91.5%; with HCT-116 colon, 98.5%. Further, the figures for the growth in the assay on HCC-2998 colon and with KM12 colon were 98.2% and 104%, respectively.
Take `Cc1ccc(/C=C/C(=O)Nc2ncc(Cc3ccc(F)cc3)s2)o1`: the growth was 58.5% with T-47D breast; 68.9% with BT-549 breast; -25.9% (active) with MDA-MB-435 melanoma; 24.6% in the assay with SW-620 colon; 14% in the assay with MCF7 breast; 33.5% in the assay with HCT-116 colon. Besides, the growth in the assay with HCC-2998 colon was 48.8%; in the assay with KM12 colon, 21%.
For `COc1ccc(C2CC(c3cc(OC)c(OC)c(OC)c3)=NO2)cc1OCCCCOc1cc2c(cc1OC)C(=O)N1CCC[C@H]1C=N2` (stereo not given in full), the growth was 11.4% with T-47D breast; -71.4% (active) with BT-549 breast; -58.1% (active) with MDA-MB-435 melanoma; -21.9% (active) with SW-620 colon; 5.25% (active) in the assay with MCF7 breast; 8.33% (active) with HCT-116 colon. The results for the growth with HCC-2998 colon and in the assay on KM12 colon were -67.3% (active) and -22% (active), respectively.
In the case of `COc1cc(C2C(C(=O)OCc3ccccc3)=C(C)NC(C)=C2C(=O)OCc2ccccc2)cc(OC)c1OC`, the growth with T-47D breast was 11.9%; in the assay with BT-549 breast it was 34%; in the assay with MDA-MB-435 melanoma, 27.3%; in the assay with SW-620 colon, 40.3%; in the assay on MCF7 breast, 10.4%; in the assay on HCT-116 colon it was 17.1%. Also, the results for the growth with HCC-2998 colon and in the assay on KM12 colon were 52% and 19.4%, respectively.
`N#C/C(=C\c1ccc([N+](=O)[O-])cc1)n1nnc2cc(F)c(F)cc21`: the growth in the assay on T-47D breast is -15.2% (active); in the assay on BT-549 breast it was 77.6%; in the assay on MDA-MB-435 melanoma, 41.1%; in the assay on SW-620 colon, -18.5% (active); in the assay on MCF7 breast, 21.8%; in the assay with HCT-116 colon, -46.4% (active). In addition, the growth with HCC-2998 colon is -56.2% (active); in the assay on KM12 colon, 3.75% (active).
For the compound `C=C1C(=O)O[C@H]2[C@H]1CC/C(CNC(=O)c1c[nH]c3ccc(F)cc13)=C\CC[C@@]1(C)O[C@@H]21`, the growth in the assay on T-47D breast is -39.6% (active); with BT-549 breast, 13%; in the assay with MDA-MB-435 melanoma, 3.64% (active); in the assay on SW-620 colon it was -48.9% (active); with MCF7 breast, -26.3% (active); in the assay on HCT-116 colon, -49.1% (active). Also, the results for the growth with HCC-2998 colon and in the assay on KM12 colon were -79.3% (active) and 42.4%, respectively.
For the compound `COc1ccccc1N(C(C)=O)C1=C(Cl)C(=O)c2ccccc2C1=O`, the growth with T-47D breast is -33.1% (active); in the assay with BT-549 breast it was -4.47% (active); in the assay with MDA-MB-435 melanoma, -13.3% (active); in the assay on SW-620 colon, -65.2% (active); in the assay on MCF7 breast, 11.8%; in the assay on HCT-116 colon it was -29.1% (active). For the same compound, the growth with HCC-2998 colon is 19.5%; with KM12 colon, -11.4% (active).
For the compound `C#CCn1cnc2cnc(Nc3cccc(NC(=O)C=C)c3)nc21`, the growth was 66% [6.25 µM] in the assay with T-47D breast; 60.9% [6.25 µM] in the assay with BT-549 breast; 60.6% [6.25 µM] with MDA-MB-435 melanoma; 91.2% [6.25 µM] with SW-620 colon; 77.4% [6.25 µM] in the assay on MCF7 breast; 86.4% [6.25 µM] in the assay with HCT-116 colon. The values for the growth in the assay on HCC-2998 colon and in the assay with KM12 colon were 97.9% [6.25 µM] and 91.9% [6.25 µM], respectively.
As for `N#Cc1c(-c2ccccc2)nc(SCc2nnc(-c3ccc(Cl)cc3)o2)[nH]c1=O`, the growth is 53.8% in the assay on T-47D breast; 76.3% with BT-549 breast; 109% with MDA-MB-435 melanoma; 100% with SW-620 colon; 91.3% with MCF7 breast; 83.9% in the assay with HCT-116 colon. Also, the growth is 103% with HCC-2998 colon and 102% with KM12 colon.
For the compound `Cc1[nH]c(C2CC(c3ccc(C(F)(F)F)c(F)c3)=NN2c2ccccc2)c(C)c1C(=O)NCC(F)(F)F` (stereo not given), the growth is 65.9% in the assay on T-47D breast; 103% in the assay with BT-549 breast; 98.1% with MDA-MB-435 melanoma; 99.1% in the assay with SW-620 colon; 56.5% in the assay on MCF7 breast; 82.4% with HCT-116 colon. The results for the growth with HCC-2998 colon and with KM12 colon were 96.5% and 87.5%, respectively.
Regarding `Cc1ccc(C)c(/C=C2\CN(C(=O)OC(C)(C)C)C/C(=C\c3cc(C)ccc3C)C2=O)c1`, the growth with T-47D breast is 61.4%; with BT-549 breast, 85.5%; with MDA-MB-435 melanoma it was -9.21% (active); in the assay on SW-620 colon, 18.5%; in the assay on MCF7 breast it was 23.3%; in the assay on HCT-116 colon it was -16.7% (active). For the same compound, the growth is 52.2% in the assay with HCC-2998 colon and 16.7% in the assay on KM12 colon.
For `CC(C)(C)n1cc(-c2ccnc(NCCNS(=O)(=O)c3ccc(O)cc3)c2)c(-c2cccc(O)c2)n1`, the growth is 88.4% in the assay with T-47D breast; 93.6% in the assay on BT-549 breast; 101% in the assay on MDA-MB-435 melanoma; 103% with SW-620 colon; 81.5% in the assay on MCF7 breast; 82.4% with HCT-116 colon. For the same compound, the growth with HCC-2998 colon is 122%; in the assay with KM12 colon, 94.7%.
Regarding `CCN1C(=O)N(CC)C2C1NN=c1s/c(=C\c3ccc(C(F)(F)F)cc3)c(=O)n12` (stereo not given), the growth with T-47D breast is 64.7%; in the assay on BT-549 breast, 9.68% (active); in the assay on MDA-MB-435 melanoma, -26.5% (active); with SW-620 colon, 20.7%; with MCF7 breast it was 15.9%; in the assay with HCT-116 colon, 9.6% (active). The values for the growth in the assay with HCC-2998 colon and in the assay with KM12 colon were 9.59% (active) and 15.2%, respectively.
Regarding `COc1ccc2c(c1)/C(=N/c1n[nH]c(=S)s1)C(=O)N2`, the growth is 69.6% in the assay on T-47D breast; 113% in the assay on BT-549 breast; 104% with MDA-MB-435 melanoma; 91.3% in the assay on SW-620 colon; 25.1% in the assay on MCF7 breast; 103% in the assay with HCT-116 colon. Moreover, the growth was 107% with HCC-2998 colon and 89% with KM12 colon.
For the compound `CN1CCN(c2ccc(NC(=O)c3cncnc3Nc3ccc(OCc4cccc(F)c4)c(Cl)c3)cc2)CC1`, the growth was 72.9% in the assay on T-47D breast; 102% in the assay with BT-549 breast; -72.3% (active) with MDA-MB-435 melanoma; -30.5% (active) with SW-620 colon; 13.4% with MCF7 breast; 17.4% in the assay with HCT-116 colon. Moreover, the results for the growth in the assay with HCC-2998 colon and in the assay with KM12 colon were 71.5% and 75.8%, respectively.
